Structures are written as SMILES. Values without a mark were called inactive. Calls follow the shape of the dose curve; as a rule, active = well fitted curve in the direction sought with a large enough effect; inactive = no such curve, though single readings can be large or run the other way.

The target in this assay is ATP-dependent 6-phosphofructokinase (Geobacillus stearothermophilus) (UniProt P00512). Nature of the assay: Confirmatory Assay to Find Inhibitors of T. brucei phosphofructokinase: Counter Screen against Bacillus PFK. To be noted: B. stearothermophilus PFK, ADP-Glo luminescence, 45 min; series mostly up to 57.5 µM; inhibition: at the top concentration. The source says: Various species of the protozoan family Trypanosomatidae are responsible for a range of serious human diseases in tropical and subtropical areas of the world. […] Many of the disorders caused by trypanosomatids are fatal if left untreated, but most currently used drugs are inefficient and toxic. […] Oxidative metabolism involving the mitochondrial tricarboxylic acid cycle and oxidative phosphorylation are repressed in these parasites, and recent RNA interference (RNAi) experiments have shown that even partial depletion of certain individual glycolytic enzymes can lead to the death of cultured parasites. One such glycolytic enzyme, phosphofructokinase (PFK), catalyzes the formation of fructose-1,6-bisphosphate (F1,6BP) and ADP from fructose-6-phosphate (F6P) and ATP, and in many metabolic circumstances makes an important contribution to the control of flux through the glycolytic pathway. As a specific glycolytic target, PFK is particularly attractive as it catalyzes the first irreversible step in glycolysis, and structural and kinetic studies have shown very substantial and essential differences from corresponding host enzymes, allowing for the discovery of parasite-selective inhibitors. A luminescent biochemical assay was performed that used luciferase-based nucleotide detection (ADP-Glo, Promega) to examine the effect of identified actives against a bacterial isoform of PFK, namely Bacillus stearothermophilus, for target specificity. The assay is identical in concept to the T. brucei PFK qHTS assay, but instead uses the B. stearothermophilus isoform of PFK (Sigma, St. Louis, MO) and ATP/F6P at bacterial isoform-specific Km concentrations. NIH Chemical Genomics Center [NCGC] NIH Molecular Libraries Probe Centers Network [MLPCN] MLPCN Grant: MH092153-01 Assay Submitter (PI): Malcom Walkinshaw, University of Edinburgh
Substrate buffer was dispensed into white, solid 1536-well plates at 3 uL/well in 0.1M triethanolamine (TEA) buffer, pH 8.0, containing final concentrations of 5 mM MgCl2, 0.01% Tween20, 0.6 mM fructose-6-phosphate (F6P) and 0.1 mM ATP. Then, 23 nl of compounds or DMSO were delivered to each well using a pin tool. One uL of B. stearothermophilus PFK (0.1 M TEA, 0.01% Tween20, 0.1% bovine serum albumin (BSA) and 10 nM PFK, final concentrations) was then dispensed, and plates were incubated at room temperature for 45 min. The luminescent detection reagent, ADP-Glo (Promega), was then added in two steps: the first reagent, ADP-Glo (which converts remaining uncatalyzed ATP), was added at 2.5 uL/well and incubated for ten minutes at room temperature, and the second component, Kinase Detection reagent (which converts ADP to ATP as a substrate for luciferase-based luminescence), was added immediately after at 5uL/well, followed by one final ten minute room temperature incubation. The plates were measured on a ViewLux plate reader for luminescent signal using a clear filter with a one second exposure. The %Activity was determined from the corrected luminescence values. 1x (1.25nM) and 0x PFK enzyme controls (untreated) were included to normalize %Activity of identified inhibitors; 0x enzyme values corresponded to 100%Activity (full inhibition), while 1x PFK enzyme values were used to normalize 0% Activity (no inhibition).
What is called inhibition is the drop in the measured response relative to a control, in per cent. For the compound `Cc1cc(NS(=O)(=O)c2ccc(NC(=O)Cc3ccc(C)c(C)c3)cc2)no1`, the “inhibition” value was 1.26%.
On to `Cc1cc(NS(=O)(=O)c2ccc(NC(=O)Cc3ccc(Cl)c(Cl)c3)cc2)no1`, for which the “inhibition” value was -2.25%.
For the compound `O=C(Cc1ccc(Cl)c(Cl)c1)Nc1ccc(S(=O)(=O)Nc2ccn[nH]2)cc1`, the “inhibition” value is 12.7%.
Regarding `Cc1cc(NS(=O)(=O)c2ccc(NCCc3ccc(Cl)c(Cl)c3)cc2)no1`, the “inhibition” value is 6.15%.
On to `Cc1cc(N(C)S(=O)(=O)c2ccc(NC(=O)Cc3ccc(Cl)c(Cl)c3)cc2)no1`, for which the “inhibition” value is 7.13%.
Turning to `Cc1cc(NS(=O)(=O)c2ccc(NC(=O)c3ccc(Cl)c(Cl)c3)cc2)no1`, the “inhibition” value was 4.5%.
On to `Cc1cc(NS(=O)(=O)c2ccc(NS(=O)(=O)Cc3ccc(Cl)c(Cl)c3)cc2)no1`, for which the “inhibition” value was 10.1%.
Take `Cc1cc(NS(=O)(=O)c2ccc(C(=O)NCc3ccc(Cl)c(Cl)c3)cc2)no1`: the “inhibition” value is 12.6%.
With `CN(C)c1cccc(NS(=O)(=O)c2ccc(NC(=O)Cc3ccc(Cl)c(Cl)c3)cc2)c1`, the “inhibition” value is 10%.
For `Cc1cc(NC(=O)c2ccc(NC(=O)Cc3ccc(Cl)c(Cl)c3)cc2)no1`, the “inhibition” value was 9.14%.
Turning to `Cc1cc(NC(=O)c2csc(NC(=O)Cc3ccc(Cl)c(Cl)c3)n2)no1`, the “inhibition” value was 10.4%.
With `O=C(Cc1ccc(Cl)c(Cl)c1)Nc1ccc(S(=O)(=O)Nc2ccccc2)cc1`, the “inhibition” value is 9.48%.
`CCOC(=O)c1cccc(NS(=O)(=O)c2ccc(NC(=O)Cc3ccc(Cl)c(Cl)c3)cc2)c1`: the “inhibition” value is 11.7%.
For `COc1ccc(CC(=O)Nc2ccc(S(=O)(=O)Nc3cc(C)on3)cc2)cc1OC`, the “inhibition” value is 8.18%.
Take `O=C(Cc1ccc(Cl)c(Cl)c1)Nc1ccc(S(=O)(=O)O)cc1`: the “inhibition” value was 13.4%.
For the compound `Cc1cc(NS(=O)(=O)c2ccc(NC(=O)Cc3ccccc3)cc2)no1`, the “inhibition” value was 1.27%.
`Cc1cc(NS(=O)(=O)c2ccc(NC(=O)Cc3ccc(Cl)c(Cl)c3)cc2)n(C)n1`: the “inhibition” value is 9.44%.
As for `Cc1cc(N[S+](=O)([O-])c2ccc3cc(NC(=O)Cc4ccc(Cl)c(Cl)c4)ccc3c2)no1`, the “inhibition” value was 1.3%.
With `Cc1cc(N[S+](=O)([O-])c2ccc(NC(=O)Cc3ccc(Cl)nc3)cc2)no1`, the “inhibition” value was 7.09%.
Turning to `O=C(Cc1ccc(Cl)c(Cl)c1)Nc1ccc(S(=O)(=O)Nc2cncnc2)cc1`, the “inhibition” value is 8.9%.
Then `Cc1cc(NS(=O)(=O)c2ccc(NC(=O)Cc3cccc(Cl)c3)cc2)no1`, with 5.01%.
As to `COc1ccc(CC(=O)Nc2ccc(S(=O)(=O)Nc3cc(C)on3)cc2)cc1C`, the “inhibition” value was 5.25%.
Consider `Cc1cc(NS(=O)(=O)c2cccc(NC(=O)Cc3ccc(Cl)c(Cl)c3)c2)no1`, for which the “inhibition” value is 6.88%.
Turning to `Cc1cc(NS(=O)(=O)c2ccc(NC(=O)CCc3ccc(Cl)c(Cl)c3)cc2)no1`, the “inhibition” value is 7.06%.
On to `Cc1cc(NS(=O)(=O)c2ccc(NC(=O)Cc3ccc4ccccc4c3)cc2)no1`, for which the “inhibition” value was 5.31%.
As to `Cc1cc(NS(=O)(=O)c2ccc(NC(=O)Cc3ccc(Cl)cc3Cl)cc2)no1`, the “inhibition” value is 7.84%.
On to `O=C(Cc1ccc(Cl)c(Cl)c1)Nc1ccc(S(=O)(=O)Nc2ccon2)cc1`, for which the “inhibition” value is 7.77%.
Consider `Cc1cc(NS(=O)(=O)CCNC(=O)Cc2ccc(Cl)c(Cl)c2)no1`, for which the “inhibition” value is 6.94%.
As to `O=C(Cc1ccc(Cl)c(Cl)c1)Nc1ccc(S(=O)(=O)Nc2cccc(C(=O)O)c2)cc1`, the “inhibition” value was 11.7%.
As for `O=C(Cc1ccc(Cl)c(Cl)c1)Nc1ccc(S(=O)(=O)Nc2cccc(O)c2)cc1`, the “inhibition” value was 5.79%.
As to `Cc1cc(NS(=O)(=O)c2ccc(NC(=O)Cc3ccc(Cl)c(F)c3)cc2)no1`, the “inhibition” value is 7.83%.
Turning to `Cc1cc(NS(=O)(=O)c2ccc(NC(=O)Cc3ccc(C)c(F)c3)cc2)no1`, the “inhibition” value was 7.42%.
In the case of `O=C(Cc1ccc(Cl)c(Cl)c1)Nc1ccc(S(=O)(=O)Nc2ccc(C(=O)O)cc2)cc1`, the “inhibition” value was 3.89%.
In the case of `Cc1cc(NS(=O)(=O)C2CCN(C(=O)Cc3ccc(Cl)c(Cl)c3)CC2)no1`, the “inhibition” value was 5.05%.
In the case of `Cc1cc(NS(=O)(=O)c2ccc(NC(=O)Cc3ccc(Cl)c(Cl)c3)cc2)on1`, the “inhibition” value was 11.4%.
For the compound `Cc1cc(NS(=O)(=O)c2ccc(NC(=O)C(C)(C)c3ccc(Cl)c(Cl)c3)cc2)no1`, the “inhibition” value is 8.27%.
For the compound `Cc1cc(NS(=O)(=O)c2ccc(NC(=O)Cc3ccc(Cl)c(C(F)(F)F)c3)cc2)no1`, the “inhibition” value is 6.45%.
Take `Cc1cc(NS(=O)(=O)c2ccc(N(C)C(=O)Cc3ccc(Cl)c(Cl)c3)cc2)no1`: the “inhibition” value was 2.87%.
In the case of `Cc1cc(NS(=O)(=O)Cc2ccc(NC(=O)Cc3ccc(Cl)c(Cl)c3)cc2)no1`, the “inhibition” value is 12.5%.
On to `Cc1cc(NS(=O)(=O)c2ccc(NC(=O)Cc3ccc(Cl)cc3)cc2)no1`, for which the “inhibition” value was 7.74%.

Source of the values: PubChem BioAssay AID588332 (National Center for Advancing Translational Sciences (NCATS), 2011).
